Source: the supplement of paper PMC9694430

Assays:
Test in all cases: thermal shift delta Tm vs DMSO control; higher = stronger stabilization (binding)
Conditions in all cases: 12.5 µM; protein concentration 2 µM
[1] = system: LOC_OS02G45750-cb003
Summary of the method: (§1)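 Thermal shift values come from differential scanning fluorimetry on purified rice kinase domains made in E. coli, with melting temperatures obtained from Boltzmann fits. Samples of 19.5 μl held 2 μM kinase, 100 mM potassium phosphate pH 7.5, 150 mM NaCl, 10% glycerol, 5 × SYPRO Orange and compound in DMSO, and were heated from 25°C to 95°C at 0.05°C/s. Each shift is a triplicate mean relative to the DMSO-only protein sample.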

[2] = system: LOC_OS02G54510-cb004
Summary of the method: as §1

[3] = system: LOC_OS03G04050-cb001
Summary of the method: as §1

[4] = system: LOC_OS03G12390-cb001
Summary of the method: as §1

[5] = system: LOC_OS03G27990-cb004
Summary of the method: as §1

[6] = system: LOC_OS03G50450-cb001
Summary of the method: as §1

[7] = system: LOC_OS03G50810-cb003
Summary of the method: as §1

[8] = system: LOC_OS04G35114-cb001
Summary of the method: as §1

[9] = system: T1, LOC_OS04G38480-cb003
T1 sequence (whole entry): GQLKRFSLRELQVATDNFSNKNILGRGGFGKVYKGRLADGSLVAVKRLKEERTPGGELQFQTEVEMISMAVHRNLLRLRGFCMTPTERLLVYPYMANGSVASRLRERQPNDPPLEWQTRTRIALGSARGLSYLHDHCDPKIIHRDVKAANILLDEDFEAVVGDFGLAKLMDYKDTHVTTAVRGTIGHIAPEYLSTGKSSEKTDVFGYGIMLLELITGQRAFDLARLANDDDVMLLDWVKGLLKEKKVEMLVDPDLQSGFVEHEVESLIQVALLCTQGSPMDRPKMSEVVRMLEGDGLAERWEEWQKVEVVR
Summary of the method: as §1

[10] = system: T2, LOC_OS04G41100-cb001
T2 sequence (whole entry): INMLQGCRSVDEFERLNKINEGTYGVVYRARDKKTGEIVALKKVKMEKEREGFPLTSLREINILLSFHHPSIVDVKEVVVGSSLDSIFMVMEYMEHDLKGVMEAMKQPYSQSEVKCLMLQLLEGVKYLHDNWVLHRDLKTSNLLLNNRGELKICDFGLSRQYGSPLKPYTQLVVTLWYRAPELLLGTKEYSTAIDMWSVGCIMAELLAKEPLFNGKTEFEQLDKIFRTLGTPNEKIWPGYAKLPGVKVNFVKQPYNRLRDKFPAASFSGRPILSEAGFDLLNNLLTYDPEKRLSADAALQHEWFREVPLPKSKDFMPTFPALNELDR
Summary of the method: as §1

[11] = system: LOC_OS04G57630-cb004
Summary of the method: as §1

[12] = system: LOC_OS05G07850-cb002
Summary of the method: as §1

[13] = system: LOC_OS05G16824-cb004
Summary of the method: as §1

[14] = system: LOC_OS05G28520-cb001
Summary of the method: as §1

[15] = system: LOC_OS05G30820-cb001
Summary of the method: as §1

[16] = system: LOC_OS05G43570-cb004
Summary of the method: as §1

[17] = system: LOC_OS06G16330-cb003
Sequence of LOC_OS06G16330-cb003 (as listed by the source): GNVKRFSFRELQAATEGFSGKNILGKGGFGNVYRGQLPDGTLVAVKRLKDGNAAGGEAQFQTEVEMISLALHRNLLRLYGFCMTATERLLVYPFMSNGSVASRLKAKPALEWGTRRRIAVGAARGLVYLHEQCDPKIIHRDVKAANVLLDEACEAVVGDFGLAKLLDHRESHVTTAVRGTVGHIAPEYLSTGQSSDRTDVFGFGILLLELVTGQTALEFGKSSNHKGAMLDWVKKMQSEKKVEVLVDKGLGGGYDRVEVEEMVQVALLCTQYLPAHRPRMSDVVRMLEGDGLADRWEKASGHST
Summary of the method: as §1

[18] = system: T3, LOC_OS06G22820-cb001
T3 sequence (whole entry): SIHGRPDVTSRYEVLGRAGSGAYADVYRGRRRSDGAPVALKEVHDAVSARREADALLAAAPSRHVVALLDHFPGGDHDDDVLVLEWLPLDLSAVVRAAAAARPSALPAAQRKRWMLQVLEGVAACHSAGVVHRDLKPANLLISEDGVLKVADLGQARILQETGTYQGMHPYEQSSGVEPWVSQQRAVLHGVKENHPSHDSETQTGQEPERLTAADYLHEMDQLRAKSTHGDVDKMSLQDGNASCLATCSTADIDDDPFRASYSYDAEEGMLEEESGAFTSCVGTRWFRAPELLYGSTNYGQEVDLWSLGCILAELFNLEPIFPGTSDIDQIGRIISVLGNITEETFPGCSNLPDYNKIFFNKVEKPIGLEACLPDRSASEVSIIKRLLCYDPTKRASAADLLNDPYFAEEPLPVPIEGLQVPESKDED
Summary of the method: as §1

[19] = system: LOC_OS07G06570-cb004
Summary of the method: as §1

[20] = system: LOC_OS07G07230-cb001
Summary of the method: as §1
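Also: purified Escherichia coli-expressed rice kinase domain construct.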

Row | Structure (SMILES) | thermal shift delta Tm [1] [°C] | thermal shift delta Tm [2] [°C] | thermal shift delta Tm [3] [°C] | thermal shift delta Tm [4] [°C] | thermal shift delta Tm [5] [°C] | thermal shift delta Tm [6] [°C] | thermal shift delta Tm [7] [°C] | thermal shift delta Tm [8] [°C] | thermal shift delta Tm [9] [°C] | thermal shift delta Tm [10] [°C] | thermal shift delta Tm [11] [°C] | thermal shift delta Tm [12] [°C] | thermal shift delta Tm [13] [°C] | thermal shift delta Tm [14] [°C] | thermal shift delta Tm [15] [°C] | thermal shift delta Tm [16] [°C] | thermal shift delta Tm [17] [°C] | thermal shift delta Tm [18] [°C] | thermal shift delta Tm [19] [°C] | thermal shift delta Tm [20] [°C]
1 | CCS(=O)(=O)Nc1ccc2c(c1)/C(=C(/Nc1ccc(CN3CCCCC3)cc1)c1ccccc1)C(=O)N2 [Hesperadin] | 14.4 | 0.53 | 0.02 | 8.56 | 2.77 | 2.45 | 11.8 | 13.2 | 4.11 | 0.76 | 7.62 | 11.8 | 16.8 | -0.02 | 2.48 | 0.56 | 13.1 | 0.6 | 0.84 | -0.17
2 | CO[C@@H](C)Cn1c(=O)n(C)c2cnc3ccc(-c4cncc(C(C)(C)O)c4)cc3c21 | 1.57 | 0.18 | 0.72 | 0.09 | 0.68 | 0.89 | 0.67 | 3.42 | 1.29 | 0.38 | 0.18 | 4.35 | -0.98 | 0.31 | 0.49 | 0.43 | 0.71 | 0.7 | 0.91 | 0.7
3 | CO[C@H]1C[C@@H]2CC[C@@H](C)[C@@](O)(O2)C(=O)C(=O)N2CCCC[C@H]2C(=O)O[C@H]([C@H](C)C[C@@H]2CC[C@@H](OCCO)[C@H](OC)C2)CC(=O)[C@H](C)/C=C(\C)[C@@H](O)[C@@H](OC)C(=O)[C@H](C)C[C@H](C)/C=C/C=C/C=C/1C [Everolimus (RAD001)] | 0.22 | -0.05 | 0.59 | 0.14 | -0.04 | -0.1 | 0.05 | -0.39 | 0.94 | 0.65 | -0.03 | -0.04 | 1.13 | 0.62 | 0.41 | 0.57 | 0.13 | 1.04 | 0.88 | -1.46
4 | CCc1cnn2c(NCc3ccc[n+]([O-])c3)cc(N3CCCC[C@H]3CCO)nc12 | 0.58 | 0.19 | 0.27 | 1.31 | 0.33 | 0.63 | 0.67 | 0.57 | 0.56 | 0.68 | -0.16 | 2 | -0.11 | 0.17 | 0.37 | 0.19 | -0.11 | 0.41 | 0.51 | 0.3
5 | COc1ccc(COc2cc3oc(=O)c4cc(C(C)O)ccc4c3cc2OC)cc1 (stereo not given) [Palomid 529 (P529)] | -0.8 | 0.29 | 0.37 | -0.47 | 0.35 | 0.19 | 0.52 | 0.78 | 1.4 | 0.32 | 0.55 | 0.39 | -3.05 | 0.84 | 0.78 | 0.66 | 0.23 | 0.68 | 0.97 | 0.03
6 | COc1ccc2[nH]cc(/C=C3\C(=O)Nc4ccc(NC(=O)CCN5CCCCC5)cc43)c2c1 | 4.5 | 0.79 | 0.56 | 1.22 | 1.19 | 0.34 | 3.45 | 5.49 | 2.41 | 0.9 | 0.69 | 8.06 | 4.33 | 0.72 | 0.68 | 0.6 | 2.98 | 0.74 | 1.1 | 0.33
7 | C[C@@H]1COCCN1c1cc(C2([S@](C)(=N)=O)CC2)nc(-c2cc[nH]c3nccc2-3)n1 | 0.39 | 0.1 | 0.32 | -0.31 | 0.13 | 0.46 | 0.2 | 2.45 | 0.68 | 0.52 | -0.11 | 3.99 | -2.04 | 0.65 | 0.15 | 0.19 | 0.37 | -0.1 | 0.71 | -0.05
8 | CN1CCCN(C(=O)c2cccc(-c3ccc(/C=C4/C(=O)Nc5ccc(Cl)cc54)o3)c2)CC1 | 5.04 | 0.59 | 0.65 | 3.37 | 1.12 | 0.49 | 2.85 | 4.61 | 2.24 | 1.74 | 2.23 | 6.78 | 4.08 | 1.14 | 0.63 | 0.58 | 1.36 | 0.37 | 2.41 | 0.77
9 | CC(C)(O)CNc1ncc(-c2ccnc(Nc3ccncc3)n2)c(CC2CC2)n1 [VPS34 inhibitor 1 (Compound 19, PIK-III analogue)] | 2.27 | 0.29 | 0.5 | 0.77 | 0.32 | 0.37 | 0.9 | 1.51 | 1.97 | 0.43 | 0.13 | 6.5 | 2.61 | 0.38 | 0.25 | 0.5 | 3.99 | 0.4 | 1.83 | 0.44
10 | O=c1c(O)c(-c2cc(O)c(O)c(O)c2)oc2cc(O)cc(O)c12 [Myricetin] | 0.6 | -0.42 | 1.12 | 1.2 | 1.89 | 2.61 | -0.73 | 2.51 | 3.89 | 0.92 | 0.92 | 4.43 | 1.57 | 0.55 | 0.97 | 1.55 | 6.62 | 1.33 | -1.03 | 0.47
11 | Oc1cc(CNC(=S)/C=C/c2cc(O)c(O)c(Br)c2)cc(O)c1O | 0.11 | -0.88 | 0.71 | 0.57 | 0.49 | 0.42 | 0.39 | -1.08 | 0 | -0.03 | 0.49 | -1.85 | -0.73 | 0.47 | 0.99 | 1.46 | 0.61 | 2.08 | 3.05 | 0.45
12 | O=C(Nc1ccc(-c2ccnc(Nc3ccc(N4CCOCC4)cc3)n2)cc1)C1CCCN1 (stereo not given) | 0.77 | 0.47 | 0.4 | 1.05 | 0.29 | 0.37 | 0.83 | 2.26 | 1 | 0.45 | 0.39 | 8.89 | -1.75 | 0.58 | 0.48 | 0.34 | 2.94 | 0.34 | 1.36 | 0.39
